Laboratory results reported in PubChem BioAssay (NCATS).
Records with an inconclusive call do not appear. Active and inactive are the calls of the source. Calls follow the shape of the dose curve; as a rule, active = well fitted inhibition curve with a large enough effect; inconclusive = small, poorly fitted or top-dose-only effect; inactive = flat fitted curve, though single readings scatter.

assay: BET inhibitor-based combinations targeting novel dependencies in MECOM-rearranged (r) AML: AML-191 cell line (AID 2202236; also: nearly all actives have a fitted effect of over 35% in size;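 as to viability (% of control): plate controls were vehicle wells for no effect and wells without cells for full effect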); conditions: AML-191 viability, CellTiter-Glo luminescence, 48 h; series mostly up to 46 µM; viability (% of control): at the top concentration
Text: Ecotropic viral insertion site 1 (EVI1) is located on chromosome 3q26.2 as part of the MECOM (MDS and EVI1 complex) locus. Under normal hematopoiesis, EVI1 is a regulator of hematopoietic stem cell maintenance and self-renewal and EVI1 levels decrease as the cells differentiate. In approximately 5-10% of de novo acute myeloid leukemia (AML) EVI1 is aberrantly expressed, including Chromosomal inv(3)(q21;q26.2) or t(3;3)(q21;q26.2) alterations (MECOM-r) that account for about 50% of AML with EVI1 overexpression 31. AMLs with high levels of EVI1 have a poor prognosis and an overall survival time averaging between 10-14 months. EVI1 overexpression confers resistance in leukemia cells, highlighting the need to develop new targeted therapies for EVI1 overexpressing AMLs.
Here, we performed an unbiased chemical drug screening by evaluating the single agent activity of a collection of 2,480 oncology-focused, approved and investigational drugs (NCATS Mechanism Interrogation Plates, MIPE v5.0) against a panel of seven AML cell lines. These included four MECOM-r cell-lines (AML-191, AML-194, UCSD-AML1 and HNT-34) and three non-MECOM-r AMLs (MV4-11, OCI-AML3 and SET-2). Exploiting the mechanistic redundancy built in the library, we identified target-level sensitivities in MECOM-r AML cells and relative activity as compared to other AML subtypes.
A collection of 2480 mechanistically annotated dugs (MIPE v5.0) was used to screen four 3q26.2 rearranged AML cell lines and three non-3q26.2 rearranged AML cell lines. This library purposely exploits redundancy by including multiple inhibitors of key onco-targets, while simultaneously encompassing mechanistic diversity, targeting more than 800 distinct mechanisms of action. Briefly, cells were seeded in 5 uL of growth media using a Multidrop Combi dispenser into 1536 well white polystyrene tissue culture treated plates (Corning) at a density of 500cells/well. For each cell-line, for each of the 2480 drugs in MIPE v5.0 library, an 11-point dose curve was generated via a 1536 pin-tool. Plates were incubated for 48 hr at standard incubator conditions, covered by a stainless steel gasketed lid to prevent evaporation. Cell viability was determined by luminescence based, Cell Titer Glo assay (Promega). In detail, 3 uL of Cell Titer Glo were added to each well and plates were incubated at room temperature for 15 min with a stainless-steel lid in place. Luminescence readings were taken using a Viewlux (PerkinElmer) with a 2 s exposure time per plate. Compound dose-response curves were normalized to DMSO and empty well controls on each plate. Quantitative drug activity data from dose-response curves was determined utilizing area Under the Curve (AUC) and Z-transformed AUC (Z-AUC, a mean-centering transformation applied to each individual cell-line screened).
Potency is read from the fitted curve at half-maximal effect.

| Structure (SMILES) | Potency | viability (% of control) |
| --- | --- | --- |
| C=CC(=O)Nc1cccc(Nc2nc(Nc3ccc(OCCOC)cc3)ncc2F)c1 | 8.33 µM (active) |  |
| CCC(C)(C)C(=O)O[C@H]1C[C@@H](C)C=C2C=C[C@H](C)[C@H](CC[C@@H]3C[C@@H](O)CC(=O)O3)[C@H]21 |  | 86.8% (inactive) |
| NC(=O)Nc1cc(-c2cccc(F)c2)sc1C(=O)N[C@H]1CCCNC1 | 0.332 µM (active) |  |
| CC(C)C(=O)Nc1ncc(-c2cc(C(F)F)nn2-c2c(Cl)cccc2Cl)s1 | 20.9 µM (active) |  |
| CN(C(Cc1ccc(OS(=O)(=O)c2cccc3cnccc23)cc1)C(=O)N1CCN(c2ccccc2)CC1)S(=O)(=O)c1cccc2cnccc12 (stereo not given) | 9.34 µM (active) |  |
| O=C(NCC(=O)N1CCCC1)Nc1ccc2cnccc2c1 |  | 79.5% (inactive) |
| CN1C(=O)C[C@H](C(=O)N[C@@H](Cc2cnc[nH]2)C(=O)N2CCC[C@@H]2C(N)=O)NC1=O | 20.9 µM (active) |  |
| CN(C)c1ccc2nc3ccc(=[N+](C)C)cc-3sc2c1 | 2.95 µM (active) |  |
| CN1CCN(c2cc(C(=O)Nc3ccc4c(c3)-c3c(c(C(N)=O)nn3-c3ccc(F)cc3)CC4)c(Cl)cn2)CC1 | 8.33 µM (active) |  |
| CC(Cc1ccc(O)c(O)c1)(NN)C(=O)O (stereo not given) |  | 96.3% (inactive) |
| CC(N)C12CC3CC(CC(C3)C1)C2 (stereo not given) |  | 104% (inactive) |
| CC(C)[C@H](O)C(=O)N[C@@H](C)C(=O)N[C@@H]1C(=O)N(C)CCc2ccccc21 |  | 100% (inactive) |
| Cn1ncnc1[C@H]1c2n[nH]c(=O)c3cc(F)cc(c23)N[C@@H]1c1ccc(F)cc1 | 1.86 µM (active) |  |
| CNC(=O)c1cc(Oc2ccc3nc(N[C@@H]4CCCC[C@H]4O)sc3c2)ccn1 | 14.8 µM (active) |  |
| O=c1[nH]c(-c2ccc(C(F)(F)F)cc2)nc2c1CSCC2 |  | 94.3% (inactive) |
| Cc1ccc(S(=O)(=O)Nc2nc3ccccc3nc2Nc2ccc3nsnc3c2)cc1 |  | 96.9% [at 15.6 µM] (inactive) |
| CCN(CC)Cc1ccc2cc(COC(=O)Nc3ccc(C(=O)NO)cc3)ccc2c1 | 0.742 µM (active) |  |
| C[C@H](CCC(=O)O)[C@H]1CCC2C3C[C@H](O)[C@@H]4C[C@H](O)CC[C@]4(C)C3CC[C@@]21C (stereo not given in full) |  | 104% (inactive) |
| COc1ccc2c(c1)c(CC(=O)O)c(C)n2C(=O)c1ccc(Cl)cc1 |  | 107% (inactive) |
| O=C(O)CCc1ccc(NCc2cccc(Oc3ccccc3)c2)cc1 |  | 107% (inactive) |

| Structure (SMILES) | Potency | viability (% of control) |
| --- | --- | --- |
| CNC(=O)Nc1ccc(-c2nc(N3CC4CCC(C3)O4)c3cnn(C4CCC5(CC4)OCCO5)c3n2)cc1 | 0.0295 µM (active) |  |
| c1ccc(-c2oc3ncnc(NC[C@@H]4CCCO4)c3c2-c2ccccc2)cc1 |  | 63.5% (inactive) |
| CCN1CCN(c2ccc(Nc3cc(N(C)C(=O)Nc4c(Cl)c(OC)cc(OC)c4Cl)ncn3)cc2)CC1 | 26.3 µM (active) |  |
| O=C1Nc2ccc(I)cc2/C1=C/c1cc(Br)c(O)c(Br)c1 | 18.6 µM (active) |  |
| CC(C)[C@@H](CS(=O)(=O)C(C)C)N1C(=O)[C@@](C)(CC(=O)O)C[C@H](c2cccc(Cl)c2)[C@H]1c1ccc(Cl)cc1 | 2.35 µM (active) |  |
| CCc1c2c(nc3ccc(OC(=O)N4CCC(N5CCCCC5)CC4)cc13)-c1cc3c(c(=O)n1C2)COC(=O)[C@]3(O)CC | 0.235 µM (active) |  |
| C1=C/COCc2cc(ccc2OCCN2CCCC2)Nc2nccc(n2)-c2cccc(c2)COC/1 | 1.86 µM (active) |  |
| CC(C)C[C@@H](N)[C@H](O)C(=O)N[C@H](C(=O)N[C@H](C(=O)N[C@@H](CC(=O)O)C(=O)O)C(C)C)C(C)C |  | 113% (inactive) |
| COC(=O)Nc1nc2ccc(Sc3ccccc3)cc2[nH]1 | 0.468 µM (active) |  |
| c1ccc(CNc2nc(NCc3ccccc3)c3ccccc3n2)cc1 | 9.34 µM (active) |  |
| CCOc1ccccc1N=Nc1c(C)[nH]n(-c2nc(-c3ccccc3)cs2)c1=O |  | 99.7% (inactive) |
| CCOC(=O)c1ncn2c1CN(C)C(=O)c1cc(F)ccc1-2 |  | 103% (inactive) |
| CC1(C)CCC2=C(O1)c1ccccc1C(=O)C2=O | 7.42 µM (active) |  |
| CC(C)(Oc1ccc(C2CC2(Cl)Cl)cc1)C(=O)O (stereo not given) |  | 104% (inactive) |
| O=C(Nc1ccc([N+](=O)[O-])cc1Cl)c1cc(Cl)ccc1O | 1.05 µM (active) |  |
| CS(=O)(=O)Oc1ccc2c(NC(N)=O)c(C(=O)c3ccc(Cl)cc3Cl)oc2c1 |  | 105% (inactive) |
| CC(C)=CC[C@@H](O)C1=CC(=O)c2c(O)ccc(O)c2C1=O | 10.5 µM (active) |  |
| c1ccc2c(-c3cnn4cc(-c5ccc(N6CCNCC6)cc5)cnc34)ccnc2c1 | 2.63 µM (active) |  |
| Cc1c(CN2CCN(S(C)(=O)=O)CC2)sc2c(N3CCOCC3)nc(-c3cnc(N)nc3)nc12 | 0.59 µM (active) |  |
| CNC(=O)c1cc(Oc2ccc(NC(=O)Nc3cc(C(C)(C)C)nn3-c3ccc4ncccc4c3)c(F)c2)ccn1 | 20.9 µM (active) |  |
